Eight compounds from PubChem BioAssay (NCI) can be followed below.

Assay in all cases: NCI-60 one-dose screen, 48 h (100 = growth as untreated, 0 = no growth, -100 = all killed)
Holding throughout (conditions): 10 µM

In assay [1] the test system is HCT-15 colon.
For assay [2], the system named is HT29 colon.
Assay [3] relates to SNB-75 CNS.
In assay [4] the test system is SNB-19 CNS.
Assay [5] concerns U251 CNS.
For assay [6], the system named is PC-3 prostate.
Assay [7] has as its system SK-MEL-5 melanoma.
Assay [8] has as its system UACC-62 melanoma.
Assay [9] concerns LOX IMVI melanoma.
The subject of assay [10] is SK-MEL-28 melanoma.
Assay [11] has as its system SK-MEL-2 melanoma.
Assay [12] relates to SN12C renal.
Assay [13] deals with UO-31 renal.
The test system of assay [14] is TK-10 renal.
The test system of assay [15] is ACHN renal.
Assay [16] relates to CAKI-1 renal.
Assay [17] deals with A498 renal.
Assay [18] relates to CCRF-CEM leukemia.
The subject of assay [19] is EKVX NSCLC.
Assay [20] relates to MOLT-4 leukemia.

Compounds without any hit were thinned out: in the full panel of roughly 83,000, 20% have a hit.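 Single-concentration screen, 48 h exposure, 96-well plates. Endpoint: percent growth. Below 10 = active.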 Values without a mark were called inactive. Calls of active or inactive are those of the source.

With `COc1cc(C(=O)n2nc(N)c3c(C)cc(C)nc32)cc(OC)c1OC`, the growth was 33.2% in [1]; 24% in [2]; 57.9% in assay [3]; 98.4% in [4]; 72.1% in assay [5]; 81.2% in assay [6]. Also, the growth was 73.8% in assay [7]; 80.5% in [8]; 54% in [9]; 97.6% in [10]; 30.3% in assay [11]; 79.8% in assay [12]. Further, the growth in [13] was 84.7%; in assay [14], 98.3%; in assay [15], 91.9%; in [16] it was 76.7%; in [17], 60.2%; in assay [18] it was 57.6%.

For the compound `Cc1ccc2c3c(cccc13)-c1ccccc1C2=O`, the growth in assay [1] is 85%; in [2], 83.3%; in assay [3] it was 89.6%; in [4], 96.5%; in assay [5] it was 87.8%; in assay [6], 91.3%. The growth in assay [7] is 91.3%; in [8], 90.6%; in [9], 97.8%; in assay [10] it was 121%; in [11], 97.2%; in assay [19] it was 67.8%. Also, the growth in assay [13] is 75.2%; in assay [14], 94%; in [15] it was 96.8%; in assay [16], 89%; in assay [17], 78.2%; in assay [18], 83.5%. In assay [20], the growth is 87.4%.

On to `O=C(N/N=c1/ccoc2cccnc12)N1CCN(c2ncccn2)CC1`, for which the growth in [1] was 24.9%; in assay [2], 34.6%; in assay [3], 70.7%; in assay [4], 35%; in assay [5] it was 17.9%; in assay [6], 26.2%. For the same compound, the growth in assay [7] was -36.8% (active); in assay [8] it was 7.9% (active); in assay [9], 18.1%; in assay [10] it was 48.4%; in assay [11] it was 11.8%; in assay [19] it was 17.4%. In addition, the growth was 24.8% in assay [13]; 27.4% in assay [14]; 25.1% in [15]; 26% in [16]; 45.3% in [17]; 30.5% in assay [18]. Also, the growth in assay [20] was 8.23% (active).

With `Clc1cc(Cl)c(OCCCCCCN2CCNCC2)c(Cl)c1`, the growth in assay [1] was -32% (active); in assay [2], -34.1% (active); in assay [3] it was 52.7%; in [4], 49.8%; in assay [5] it was 8% (active); in assay [6], 46.1%. For the same compound, the growth is -15.6% (active) in assay [7]; -54.4% (active) in assay [8]; -66.2% (active) in assay [9]; -12.6% (active) in assay [10]; 65.2% in assay [11]; 63.3% in assay [19]. The growth in assay [13] is 73.2%; in assay [14], 65.9%; in assay [15], 47.2%; in [16], 32.3%; in assay [17], 48.1%; in assay [18], 10.7%. The growth in [20] is -9.72% (active).

Regarding `Cc1cc(C(C)(C)CC(C)(C)C)ccc1OCCOCC[N+](C)(C)Cc1ccccc1`, the growth in assay [1] was 94.6%; in assay [2] it was -81.2% (active); in assay [3] it was -63.4% (active); in assay [4] it was -80.8% (active); in [5] it was -86.2% (active); in assay [6], -19.4% (active). For the same compound, the growth in assay [7] is -95.8% (active); in assay [8] it was -91.9% (active); in assay [9], -92.9% (active); in assay [10], -92% (active); in assay [11], -34.2% (active); in assay [19], -0.736% (active). The growth is 65.4% in [13]; -11.6% (active) in [14]; 89.1% in [16]; 4.39% (active) in assay [17]; -8.84% (active) in assay [18]; -39.6% (active) in assay [20].

As to `COc1ccc2nc(C)cc(Nc3ccc(Cl)cc3)c2c1`, the growth in assay [1] is 99.1%; in assay [2], 116%; in assay [3] it was 102%; in assay [4], 104%; in [5], 97.1%; in [6] it was 100%. In addition, the growth is 93.7% in [7]; 99% in assay [8]; 105% in assay [9]; 105% in [10]; 104% in [11]; 97.4% in assay [12]. Also, the growth in assay [13] was 91.1%; in [14] it was 109%; in assay [15] it was 105%; in [16] it was 101%; in assay [17], 103%; in assay [18], 94.5%.

For `COCCOC(=O)NC(=O)Nc1ccc(C(=O)c2ccc(Cl)cc2)cc1`, the growth in assay [1] is 20.9%; in assay [2], 11.9%; in [3], 6.4% (active); in [4], 41.3%; in assay [5] it was 37.8%; in assay [6], 32.1%. Moreover, the growth in [7] was 5.54% (active); in assay [8] it was 25.8%; in [9], 37.2%; in assay [10], 62.6%; in assay [11], 27.6%; in assay [19], 31.4%. Besides, the growth in assay [13] is 40.3%; in [14], 53.2%; in assay [15] it was 42.7%; in assay [16] it was 32.8%; in assay [18], 18.5%; in [20], 32.7%.

With `CCCCCCCCCCCCCC[n+]1ccccc1`, the growth is 34.5% in assay [1]; -52.4% (active) in assay [2]; -39.5% (active) in assay [3]; -45.4% (active) in [4]; -88.3% (active) in assay [5]; -80.8% (active) in [6]. Besides, the growth was -95.3% (active) in assay [7]; -81.1% (active) in assay [8]; -72.1% (active) in assay [9]; -23.5% (active) in assay [10]; -78% (active) in assay [11]; -41.8% (active) in assay [12]. In addition, the growth in assay [13] was 5.61% (active); in [14] it was -70.4% (active); in assay [15], 4.31% (active); in assay [16], -43.8% (active); in assay [17], 7.27% (active); in assay [18], -42.2% (active).
